Source: PubChem (National Center for Advancing Translational Sciences (NCATS))
Shown are actives, neighbours in structure and some others; about 2.2% of the full set was active somewhere.
aSyn yeast inh: inhibitors of alpha-synuclein toxicity in yeast. Yeast expressing alpha-synuclein, growth rescue, BacTiter-Glo, 24 h. Potency, µM (top dose mostly 46.1 µM), for the others: at the highest dose growth rescue (activation), usual class: activators. actives 0.14% (n = 370,000). AID 652106; further: % of control where 0% means no effect; nearly all actives have a fitted effect of over 65% in size
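Rescue of yeast growth: cells expressing toxic alpha-synuclein, induced in galactose at OD600 0.02, incubated with compound 24 h at 30 C. ATP luminescence quantified growth; inhibitors of toxicity appear as activators.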
TDP43 rescue: TDP-43 toxicity inhibition in yeast | TDP-43 expressing yeast growth rescue, BacTiter-Glo, 24 h | Potency, µM (titrated, usually from 46.1 µM), for inactives: at the top dose growth rescue (activation), most hits filed as activators | actives 1.8% (n = 410,000); further: % of control where 0% means no effect; nearly all actives have a fitted effect of over 50% in size
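In this qHTS, compounds that restore growth of yeast expressing TDP-43 appear as activators. Cells (OD600=0.02, galactose medium, raffinose-pregrown) are incubated with compound 24 hr at 30 deg C and growth is quantified by BacTiter-Glo.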
Mito fusion yeast: blocks mitochondrial division or promotes mitochondrial fusion | actives 0.23% (n = 320,000) | S. cerevisiae fusion-defective mutant growth rescue, CellTiterGlo 48 h | Potency, µM (series often up to 46.1 µM), for the others: at the top dose growth rescue (activation), actives largely listed as activators; further: % of control where 0% means no effect; nearly all actives have a fitted effect of over 45% in size
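Temperature-sensitive fusion-defective S. cerevisiae (e.g. fzo1-1, mgm1-5) were grown with compound in YPEG medium (3% ethanol, 3% glycerol) for 48 hours at 37C. Growth rescue was measured as viability by CellTiterGlo luminescence after 10 minutes at ambient.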
Abeta rescue: restores growth of yeast expressing A-beta42 peptide. actives 0.063% (n = 410,000). yeast expressing A-beta42, growth rescue, OD600, 48 h; response scale: 0% DMSO, 100% iron-clioquinol control. Potency, µM (doses to about 46.1 µM), most hits filed as activators. AID 1347071; further: nearly all actives have a fitted effect of over 55% in size
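Yeast A-beta toxicity model in growth medium with pinned compounds, 48 h at 30 C; growth read as absorbance at 600 nm. Normalized to FeCl3/clioquinol equimolar mix (positive) and DMSO (negative).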
FUS yeast rescue: FUS proteinopathy suppression in yeast; Potency, µM (highest dose often 76.6 µM), hits mostly activators; actives 0.24% (n = 390,000); S. cerevisiae FUS-expressing, growth rescue, OD600, 24 h;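 further: plate controls were DMSO vehicle for no effect and reference control for full effect; nearly all actives have a fitted effect of over 55% in size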
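Cultures pregrown in 2.5% raffinose medium are shifted to minimal medium containing 2% galactose to express toxic FUS. Compounds are tested at several concentrations. After 24hr at 30C, growth is quantified at 600 nm absorbance.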
An asterisk follows results filed as active; i = inactive; ? = inconclusive; nt = no result shown; [ ] = dose if it differs, or a comment. The call rests on the fitted dose curve; in most records, active means well fitted curve in the direction sought with a large enough effect; inconclusive means small, poorly fitted or top-dose-only effect, or another doubt; inactive means no such curve, though single readings can be large; an effect the other way counts as inactive or inconclusive. Potency means the concentration at half of the fitted maximal effect.

SMILES	aSyn yeast inh	TDP43 rescue	Mito fusion yeast	Abeta rescue	FUS yeast rescue
COc1ccc(/C=C/S(=O)(=O)NC2CCCC2)c(CNC(=O)OC(C)(C)C)c1	nt	nt	nt	nt	i
O=C(c1ccc(-c2ccc([N+](=O)[O-])cc2)o1)N1CCCCCCC1	-80%	-90%	29%	i	?
CCOC(=O)N1CCN(C(=O)c2cnn(-c3cccc(F)c3)c2-n2cccc2)CC1	nt	16%	nt	i	i
OC1(C(F)(F)F)CC(c2ccc3ccccc3c2)=NO1 (stereo not drawn)	-10%	3.2µM*	4%	i	i
N/C(=N\OC(=O)c1ccccc1Cl)c1ccccc1	-21%	?	2%	i	i
CCN1C(=O)[C@H]2[C@@H](c3ccc(-c4ccc(Cl)c(Cl)c4)c(OC)c3)N3CCCC[C@@]3(C(=O)OC)[C@H]2C1=O	?	3%	nt	i	25µM*
CCOC(=O)Cc1csc(NC(=O)COc2ccc(OC)cc2)n1	-10%	13µM*	-6%	i	i
Cc1cc(Cl)ccc1C(=O)C1CCCN(C(=O)c2ccsc2)C1 (stereo not drawn)	10%	13µM*	nt	i	i
Clc1ccccc1-c1nc(-c2cccnc2)no1	4%	?	-5%	i	i
O=C(Nc1nc(-c2ccccc2)cs1)c1cccs1	-30%	13µM*	-2%	i	i
O=c1c2ccccc2n(Cc2ccno2)n1[C@@H](Cc1ccccc1)Cn1cc(C2CCCC2)nn1	nt	nt	nt	nt	i
CN1C(=O)C2C3c4ccccc4C(c4ccccc43)[C@@H]2C1=O (stereo partly drawn)	-2%	2%	12%	i	i
COc1ccc2ccn(S(=O)(=O)c3ccccc3)c2c1	0%	20µM*	5%	i	i
Cc1cccc(NC(=O)CCCCCN2C(=O)[C@@H]3Cc4ccccc4CN3C2=O)c1	3%	27%	-2%	i	i
O=C(Nc1nc(-c2ccccn2)cs1)c1ncc(Cl)c(Cl)c1Cl	7.9µM*	3.5µM*	-2%	i	i
COc1ccc(CCNC(=S)NC(=O)c2cccc([N+](=O)[O-])c2)cc1OC	-1%	13µM*	-7%	i	nt
CCOC(=O)c1ccc(NC(=O)CSc2c3c(nc4cc(Cl)ccc24)CCCC3)cc1	nt	16µM*	nt	i	i
CCOC(=O)c1c(-c2ccc(OC)cc2)csc1/N=C/C1=C(O)CCCC1=O	11%	8.9µM*	?	i	?
COc1ccc(-c2noc(N3CCC(C(=O)N4CCN(c5cccc(C)c5C)CC4)CC3)n2)cc1	nt	0%	nt	i	i
O=C(OCCN1CCN(C2CN(Cc3cn(Cc4ccccc4F)nn3)S(=O)(=O)C2)CC1)c1cc2ccccc2o1 (stereo not drawn)	nt	nt	nt	nt	i
Cc1cc(SCc2cc(=O)n3ccsc3n2)nc2ccccc12	1%	11µM*	-1%	i	i
CCC(C)NC(=O)CC(NS(=O)(=O)c1ccc(NC(C)=O)cc1)C(C)C (stereo not drawn)	-10%	0%	-1%	i	i
Cc1c(C=O)c2ccccn2c1C(=O)c1ccc(F)cc1	16µM*	-25%	8%	i	i
O=C(CSc1nnc(-c2ccc(F)cc2)o1)Nc1ccccc1N1CCOCC1	?	22µM*	nt	i	i
Cc1ccc(Nc2nnc(SCC(=O)c3ccc(Br)s3)s2)c(C)c1	20%	?	?	?	i
SMILES	aSyn yeast inh	TDP43 rescue	Mito fusion yeast	Abeta rescue	FUS yeast rescue
O=C(Nc1ccccc1Cl)c1cc(C2CCCCN2C(=O)c2cccs2)on1 (stereo not drawn)	2%	27%	nt	i	i
CCOc1cccc2cc(-c3nc(-c4ccccc4C)no3)c(=O)oc12	nt	7%	nt	i	i
COc1ccc(OC)c(NC(=O)Nc2c(O)ccc3ccccc23)c1	0%	17%	nt	i	i
CCCc1nnc(NC(=O)CCC(=O)N2CCN(c3ccccc3)CC2)s1	-7%	-21%	-1%	i	i
COc1ccc2oc(=O)c(-c3csc(Nc4cccc(O)c4)n3)cc2c1	-16%	-48%	16µM*	i	?
CCCCNC(=O)C[C@H]1C[C@@]2(C(=O)OC)C(=C[C@H](COCc3ccccc3)O[C@@H]2C)N(Cc2ccco2)C1=O	nt	nt	nt	nt	i
N#CCC[C@H]1CC[C@]2(CCCN(C(=O)c3ccccc3)C2)O1	nt	nt	nt	nt	i
O=[N+]([O-])c1cc(/C=N/O)ccc1Sc1ccccc1	19%	3.2µM*	29%	i	i
COc1ccc(-c2ccnc3c(Br)c(C)nn23)cc1	0%[1.84 µM]	11µM*	4%	i	i
Cc1ccc(C=Nn2c(-c3n[nH]c4c3CCC4)n[nH]c2=S)o1	nt	nt	nt	nt	i
CN(CCc1ccccc1)C(c1ccnc2ccccc12)c1nnnn1-c1ccc2c(c1)OCCO2 (stereo not drawn)	1%	35µM*	nt	i	?
O=S1(=O)C=C(Sc2nc3ccccc3s2)c2ccccc21	13%	2.2µM*	-11%	i	i
CC(=O)N1c2ccc(S(=O)(=O)N3CCCC3C(=O)NCc3ccc(Cl)cc3)cc2CC1C (stereo not drawn)	0%	0%	-1%	i	i
CCOC(=O)Cc1csc(NC(=O)COc2ccccc2OCC)n1	nt	11µM*	-1%	i	i
COc1ccc(Cl)cc1C(=O)NCCS(=O)(=O)N1CCN(c2ccccc2F)CC1	15%	?	1%	i	i
Fc1ccccc1NC(=S)NCc1ccc(Cl)cc1	1%	11µM*	-23%	?	i
Cc1cccc(CSCCNC(=O)CSCc2ccc([N+](=O)[O-])cc2)c1	16%	18µM*	16%	i	i
CC1(C)Cc2c(C#N)c(N3CCN(C(=O)c4ccccc4Cl)CC3)nc(-c3ccco3)c2CS1	6%	22%	-19%	i	11µM*
COc1ccc(NC(=O)CSc2nc(-c3cccs3)cc(C(F)(F)F)n2)cc1OC	nt	23%[9.22 µM]	nt	i	i
CCc1cccc(C)c1NC(=O)C1CCN(S(=O)(=O)Cc2ccccc2)CC1	nt	8%	nt	i	i
CCc1nnc(NC(=O)c2ccc(S(=O)(=O)N(CC)Cc3ccccc3)cc2)o1	13µM*	22µM*	-1%	?	i
O=C(NC(=S)Nc1ccc(N2CCOCC2)cc1)c1cccc(Cl)c1	0%	16µM*	2%	i	i
Clc1ccccc1N1CCN(Cc2c[nH]c3ccccc23)CC1	6%	7%	nt	?	i
CCOC(=O)CC[C@@H]1CC[C@]2(CCCN(C(=O)c3ccccc3)C2)O1	nt	nt	nt	nt	i
CCc1ccc(C2=CC(c3cccc(C)c3)n3c(nc4ccccc43)N2)cc1 (stereo not drawn)	nt	13µM*	nt	i	i
Nc1nnc(-c2ccc(Cl)cc2Cl)s1	15%	11µM*	0%	i	i
Cc1[nH]c(-c2ccc(F)cc2)cc1C(=O)N1CCN(c2ccccc2)CC1	?	18µM*	33%	i	i
